Results filed as inconclusive are left out. Unmarked numbers belong to inactive results. Calls of active or inactive are those of the source. The call rests on the fitted dose curve; in most records, active means well fitted activation curve with a large enough effect; inconclusive means small, poorly fitted or top-dose-only effect; inactive means no such curve, though single readings can be large or run the other way.
Test: qHTS Assay for NPC1 Promoter Activators: Hit Validation Using Renila Luciferase Read-Out for NPC1; on activity change, positive = activation: % of control where 0% means no effect
Conditions: Huh7 NPC1 promoter-luciferase reporter, luminescence, 24 h; series mostly up to 76.9 µM; activity change, positive = activation: at the top concentration
Outline: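 Luciferase reporter read-out: promoter activation measured by luminescence after 10 min with detection reagent at room temperature. Cells were Huh7 with a stable NPC promoter-luciferase construct, treated 24 h at 37 deg C.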
Potency means the concentration at half of the fitted maximal effect.

Row | Compound | activity change, positive = activation [%] | Potency
1 | Cc1nc2sc(C(=O)OC(C)C)c(N)c2c(C)c1C | 0.223 | –
2 | N#CC/C(N)=N/NC(=O)CCCNc1ncc(C(F)(F)F)cc1Cl | -24.6 | –
3 | COc1ccc(C(=O)OCC(=O)N2CCCC2=O)c(OC)c1 | -4.88 | –
4 | NC(=O)C(=O)NN=C1C2CC3CC(C2)CC1C3 | -9.92 | –
5 | Cc1ccc(C#N)c(SCC(=O)Nc2nccs2)n1 | -7.61 | –
6 | Cc1ccc(NC(=O)NC(=O)c2ccccc2)cc1F | -4.34 | –
7 | Cc1nc(-c2ccc(S(=O)(=O)Oc3ccc(Cl)cc3Cl)s2)cs1 | -47.3 | –
8 | O=C(CSc1nnc(-c2ccccc2)o1)Nc1ccccc1F | -0.801 | –
9 | COC(=O)Nc1nc2ccc(Br)cc2s1 | 17.5 | –
10 | O=C(CN1C(=O)COc2ccc(Cl)cc21)NCC1CCCO1 (stereo not drawn) | 2.71 | –
11 | CCCCn1c(Nc2ccc(OC)cc2)nc2ccccc21 | -4.57 | –
12 | Nc1nc(SCCO)[nH]c(=O)c1NC(=O)c1ccco1 | 10 | –
13 | Cc1ccc(S(=O)(=O)/N=C(/Nc2ccccn2)c2ccc(Cl)cc2)cc1 | – | 11.6 µM (active)
14 | CC(Sc1nnc(C(F)(F)F)n1C)C(=O)Nc1ccc(S(N)(=O)=O)cc1 (stereo not drawn) | -6.53 | –
15 | CC1(C)CC(=O)c2c(O)c(-c3ccccc3)c(=O)n(-c3ccccc3)c2C1 | 18.9 | –
16 | COc1ccc(/C=C\C(=O)c2c(O)ccc3c(C)cc(=O)oc23)cc1OC | -52.3 | –
17 | Cn1c(SCc2ccccc2)nnc1-c1cnccn1 | -19.9 | –
18 | COc1cccc(C2Nc3ccccc3NC3=C2C(=O)CC(C)(C)C3)c1 (stereo not drawn) | -5.16 | –
19 | COc1ccc(-c2noc(N3CCCC(C(=O)Nc4ccccc4F)C3)n2)cc1 (stereo not drawn) | 4.18 | –

Row | Compound | activity change, positive = activation [%] | Potency
20 | CC(=O)c1c(C)[nH]c(C(=O)Nc2cccc(S(=O)(=O)N(C)C)c2)c1C | – | 23.2 µM (active)
21 | COc1cccc(CNC(=O)CN(c2cc(C)cc(C)c2)S(=O)(=O)c2c(C)noc2C)c1 | 7.09 | –
22 | CCN(CC(=O)N(CC(C)C)c1c(N)n(CC(C)C)c(=O)[nH]c1=O)Cc1nc2ccccc2c(=O)[nH]1 | -7.95 | –
23 | Cc1ccc(C(=O)c2cncc(Br)c2)cc1 | -4.32 | –
24 | CN(C)/C=N/c1c(C#N)cnn1-c1nc2ccccc2s1 | -0.131 | –
25 | COC(=O)c1cn(NC(=O)C2CCCCC2)c(=O)c2ccccc12 | 8.18 | –
26 | O=C(C1COc2ccccc2O1)N1CCN(S(=O)(=O)c2ccccc2)CC1 (stereo not drawn) | -1.33 | –
27 | CCCc1cc(C(=O)Nc2ccccc2SC)no1 | -2.99 | –
28 | O=C(CCNC(=O)c1ccc(Br)o1)NCc1ccc(Cl)cc1 | 2.26 | –
29 | COc1ccccc1N(C(=O)c1snc(C(N)=O)c1N)C(C(=O)NC1CCCCC1)c1cccc(OC)c1OC (stereo not drawn) | – | 11.6 µM (active)
30 | O=C(CSc1nccn1Cc1ccco1)Nc1ccccc1F | – | 36.8 µM (active)
31 | Cc1ccc(C(=O)Nc2nnc(S(=O)(=O)N3CCOCC3)s2)cc1 | 4.97 | –
32 | CC(=O)NC(CCCN1C(=O)c2ccccc2C1=O)c1nnn(C)n1 (stereo not drawn) | -17.1 | –
33 | Cc1ccc(N=Cc2sc(O)c3ccccc23)c(C)c1 | -14.6 | –
34 | O=C(c1cc2cc([N+](=O)[O-])ccc2oc1=O)n1cccn1 | 16.8 | –
35 | O=C(CCCOc1ccc(Cl)cc1)N1CCCCC1 | -10.6 | –
36 | O=C(COC(=O)c1ccc(-c2nnc(-c3ccccc3)o2)cc1)c1ccccc1 | -10.3 | –
37 | CC(C)(C)C(=O)N/C(N)=N/c1nc2ccccc2o1 | -60.7 | –
38 | COc1ccccc1CNC(=O)COc1ccc(C)cc1 | 8.49 | –
